Screens: PubChem BioAssay, SRMLSC
NADH coupling = blocks coupling enzymes of NAD/NADH assays; IC50, µM (series often up to 10 µM), for the others: at the highest dose inhibition; coupled PK/LDH NADH assays, four targets; AID 774; actives 0.02% (n = 65,000);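 active = single-dose screening hits from any of four coupled enzyme assays that gave an IC50 when retested across doses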;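 note: the DPM-DC format reads NADH fluorescence rather than 340 nm absorbance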
Spn PMK inh = S. pneumoniae PMK inhibition; actives 0.49% (n = 65,000); AID 539; inhibition, % at 10 µM; purified PMK, PK/LDH-coupled NADH absorbance 340 nm;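 active = top-ranked compounds by inhibition in the single 10 µM screen, taking a fixed number of the strongest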;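 note: 0% = full reaction with DMSO carrier and 100% = background rate without enzyme reaction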
Autofluor 339 = intrinsic fluorescence of library compounds, ex339/em460 – biochemical, MLSMR library, data from DPM-DC assay, artefact control, profiling panel; fluorescence fold increase at 10 µM; AID 709; actives 5.5% (n = 65,000); compound autofluorescence, ex339/em460 nm, NADH buffer; stronger effect = higher value; 1 = no-compound wells, NADH background;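 active = at 10 µM, mean starting fluorescence two-fold or more over control wells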;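 note: signal is the first read of a kinetic run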
Spn DPM-DC inh = blocks S. pneumoniae diphosphomevalonate decarboxylase | purified DPM-DC, PK/LDH coupled NADH fluorescence | calls only at 10 µM | actives 0.49% (n = 65,000) | AID 556;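 active = the 320 compounds with the highest percent inhibition in the single-dose primary screen, excluding strongly autofluorescent ones, cut at about 32% in these data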;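 note: kinetic rate of NADH fluorescence loss reporting ADP formed by the decarboxylase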
Spn MK inh = S. pneumoniae mevalonate kinase inhibition; purified MK, PK/LDH-coupled NADH absorbance 340 nm; inhibition, % at 10 µM; actives 0.48% (n = 65,000); AID 555;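 active = ranked among the strongest by inhibition in the single 10 µM screen, a fixed top-ranked set picked for dose follow-up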
A340 absorber = compounds absorbing at 340 nm | compound absorbance at 340 nm, fold over control | fold change at 10 µM | 65,000 tested, under 10 active | AID 708;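 active = at 10 µM dose, initial 340 nm absorbance at least 2 fold that of control wells; inactive = change under 2 fold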;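 note: initial absorbance extrapolated from kinetic A340 decline of NADH oxidation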
Starred values were filed as active, the others as inactive; i = inactive; / = no result shown; + = active, no number. This is a sample that favours compounds with a hit; in the whole collection about 6.5% have one here.

SMILES	NADH coupling	Spn PMK inh	Autofluor 339	Spn DPM-DC inh	Spn MK inh	A340 absorber
Cn1nc(-c2ccc(OCC(=O)NCC3CCCO3)cc2)c2ccccc2c1=O (stereo not drawn)	3%	6	1.2	i	3	1.1
Cc1ccc2nc(-c3ccccc3)cn2c1	8%	12	2.9*	i	0	1
O=C1CSC(=Nc2cc(Cl)ccc2Cl)N1	6%	4	1	i	13	1.1
O=c1oc2ccccc2cc1-c1nc2ccccc2o1	14%	24	2.1*	/	3	1.2
CCc1nnc(NC(=O)CN2CCOCC2)s1	3%	4	1.1	i	5	1
COC(=O)c1ccc(Sc2ccc(C)cc2)c(N)c1	10%	14	3.1*	i	3	1
CCCCC(=O)Nc1ccc(C(N)=O)cc1	17%	0	1.1	+	6	0.99
CCN(CC)c1ccc2c(C)c(-c3ccc(N)cc3)c(=O)oc2c1	6%	12	2.5*	/	1	0.98
COC(=O)c1ccc(CSc2ncnc3c2nnn3-c2ccc(F)cc2)o1	7%	10	1.1	i	11	0.98
O=C(CN1CCN(C(=O)c2c(F)cccc2F)CC1)Nc1ccccc1F	1%	4	1.1	i	0	1
Cc1cccn2c(=O)c3cc(C(=O)NCc4cccnc4)c(=N)n(C(C)C)c3nc12	11%	7	3.7*	/	15	1.1
COC(=O)c1[nH]c2ccc(C)cc2c1NC(=O)C1=COCCO1	15%	14	1.7	i	11	1.1
CCc1c(C)c(C#N)c2nc3ccccc3n2c1-n1nc(C)cc1C	2%	5	1.2	i	0	1
COc1ccccc1-n1c(=O)[nH]c2c(C(N)=O)nc(C3CCCCC3)nc21	11%	4	1.8	i	9	1
Cc1ccc2[nH]c3c(c2c1)CCC3=O	8%	9	3.7*	/	7	1
Brc1ccc(-c2cnc(-c3cccs3)o2)cc1	5%	7	5*	/	2	1.1
c1ccc(Cn2c(-c3cccs3)nc3nc4ccccc4nc32)cc1	7%	5	3.7*	/	9	1
CN1CCN(C(=O)CSc2nc(-c3cccs3)cc(-c3cccs3)c2C#N)CC1	6%	0	2.8*	i	7	1.1
COC(=O)c1ccc(C)c(NS(=O)(=O)c2ccc(OC)cc2)c1	6%	16	1.1	i	3	1
Cc1ccc2cc3cc(C(=O)NCCCN4CCc5ccccc5C4)oc3nc2c1	1%	2	5.1*	/	0	1.1
Cc1oc2ccccc2c1-c1cn2c(n1)SCC2	16%	17	3.6*	/	15	1.1
COc1ccc(C2N=C(Nc3ccc(C)cc3)Nc3nc(C)cc(=O)n32)cc1 (stereo not drawn)	5%	6	1.2	i	8	1.1
CCOC(=O)c1nc(N)c(C(=O)OCC)[nH]1	3%	0	2.3*	/	6	1.1
c1ccc(Cc2nn3c(-c4ccncc4)nnc3s2)cc1	2%	0	1.1	i	3	1
CNC(=O)c1nnn(Cc2ccccc2)c1NC(=O)C(F)(F)F	7%	13	1.1	i	0	1
SMILES	NADH coupling	Spn PMK inh	Autofluor 339	Spn DPM-DC inh	Spn MK inh	A340 absorber
O=C(c1ccco1)N1CCN(/C(=N/S(=O)(=O)c2cccs2)c2ccccc2Cl)CC1	5%	15	1	i	16	0.97
Cc1ccc(Sc2oc(/C=N/n3cnnc3)cc2Br)cc1	9%	14	1.1	i	5	1.1
CC(C)NC(=O)CSc1nnc(-c2ccc(S(=O)(=O)N3CCCC3)cc2)n1CC1CCCO1 (stereo not drawn)	19%	11	1.1	i	45*	0.98
Cc1cc(C)c2c(n1)nn1c(N3CCN(c4ccccc4C)CC3)cc(C)nc21	7%	7	2.8*	/	12	1
CNC(=O)C1CC(=O)N(Cc2ccc3c(c2)OCO3)C(=Nc2ccc(OC)cc2)S1 (stereo not drawn)	9%	27*	1.1	i	0	1
CC1Cc2ccccc2N1C(=O)c1cc2c(=O)n3ccccc3nc2n1C (stereo not drawn)	2%	7	1.7	i	0	1.1
